Compound activity: PubChem, National Center for Advancing Translational Sciences (NCATS)
In the library only some 1.3% were active in any assay of this set; here they are far more common.
Vaccinia mCherry = vaccinia inhibition (mCherry reporter) | Vaccinia virus mCherry reporter infection, fluorescence | Potency, µM (highest dose often 36.5 µM), actives largely listed as inhibitors | 310,000 compounds, 0.63% hits | AID 720579; calls by dose curve; tested in A549 cells; further: nearly all actives have a fitted effect of over 35% in size
VACV Venus inh = inhibitors of vaccinia virus (Venus reporter); 330,000 compounds, 0.46% hits; Potency, µM (top dose mostly 36.5 µM), most hits filed as inhibitors; Vaccinia virus Venus reporter expression, fluorescence; calls by dose curve; tested in A549 cells; further: nearly all actives have a fitted effect of over 30% in size
AmpC detergent = inhibitors of E. coli AmpC beta-lactamase with detergent. 370,000 compounds, 0.041% hits. Potency, µM (doses to about 114 µM), usual class: inhibitors. AmpC hydrolysis of nitrocefin, absorbance 480 nm, 0.01% Triton. AID 485294. P00811; further: nearly all actives have a fitted effect of over 25% in size
Target sequence (P00811 whole entry, looked up): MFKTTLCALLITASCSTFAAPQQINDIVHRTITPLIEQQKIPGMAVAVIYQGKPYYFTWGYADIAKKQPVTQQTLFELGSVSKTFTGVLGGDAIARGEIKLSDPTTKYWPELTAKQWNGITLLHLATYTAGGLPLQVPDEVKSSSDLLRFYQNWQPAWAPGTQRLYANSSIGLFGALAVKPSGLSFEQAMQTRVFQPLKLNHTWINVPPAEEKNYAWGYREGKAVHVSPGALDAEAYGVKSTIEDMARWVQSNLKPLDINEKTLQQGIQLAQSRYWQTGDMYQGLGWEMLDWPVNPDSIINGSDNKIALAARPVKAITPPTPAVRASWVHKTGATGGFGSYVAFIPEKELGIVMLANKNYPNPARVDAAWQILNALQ
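20 mM phosphate pH 7.0 + 0.01% (detergent screen) or 0.0001% Triton X-100; 5.3 nM AmpC reagent; cpd preinc 15 min RT; nitrocefin (800 uM stock) to start; A480 q20 s × 4 min; Activity was normalised to no-enzyme and no-compound control wells.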
SARS PLP yeast = inhibitors of SARS-CoV papain-like protease in yeast; S. cerevisiae expressing SARS-CoV PLpro, growth rescue; Potency, µM (doses to about 32.9 µM), actives largely listed as activators; 330,000 compounds, 0.19% hits; AID 485353; calls by dose curve; further: nearly all actives have a fitted effect of over 55% in size
AmpC no deterg = AmpC beta-lactamase inhibition without detergent; P00811; AmpC nitrocefin hydrolysis, absorbance 480 nm, 0.0001% Triton; Potency, µM (titrated, usually from 57.1 µM), usual class: inhibitors; 330,000 compounds, 0.52% hits; AID 485341; further: nearly all actives have a fitted effect of over 20% in size
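AmpC (5.3 nM in the dispensed reagent) in 20 mM phosphate pH 7.0 with 0.01% (detergent screen) or 0.0001% Triton X-100 was preincubated with compounds for 15 min at room temperature. Nitrocefin was then added from an 800 uM solution, and hydrolysis was followed at 480 nm.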
Hits are given with their value; i = inactive; ? = inconclusive; nt = not tested or not shown. Unless noted, the call rests on the fitted dose curve; in most records, active means well fitted curve in the direction sought with a large enough effect; inconclusive means small, poorly fitted or top-dose-only effect, or another doubt; inactive means no such curve, though single readings can be large; an effect the other way counts as inactive or inconclusive.

SMILES	Vaccinia mCherry	VACV Venus inh	AmpC detergent	SARS PLP yeast	AmpC no deterg
O=C(N/N=C/c1ccco1)c1cc(C2CC2)nc2ccccc12	nt	nt	i	i	28.2µM
CC1=C(O)C(=O)C=C2C1=CC=C1C2(C)CCC2(C)C3CC(C)(C(=O)O)CCC3(C)CCC12C (configuration not stated)	22µM	10µM	nt	nt	nt
CCC(=O)NC(c1ccco1)c1cc(Cl)c2cccnc2c1O (configuration not stated)	7.94µM	?	i	i	i
NNC(=O)c1sc2cc(C(F)(F)F)cnc2c1-c1cccs1	i	i	i	i	i
COc1cccc(C2C(C#N)=C(N)OC(C(C)(C)C)=C2C#N)c1 (configuration not stated)	i	i	i	i	i
Cn1nc(C(=O)Nc2cccc(Cl)c2)cc1C(=O)Nc1cccc(Cl)c1	nt	nt	i	i	16µM
O=C1c2ccccc2C(Nc2ccccc2)N1Cc1ccc2c(c1)OCO2 (configuration not stated)	i	i	i	i	i
CCOC(=O)c1ccc(N2C(=O)c3n[nH]c(-c4cccs4)c3C2c2ccc(OC)cc2OC)cc1 (configuration not stated)	13µM	?	i	nt	nt
Cc1cc(N/N=C/c2ccc(O)c(C)c2O)nc(-c2ccccc2O)n1	10µM	13µM	i	i	i
O=C(O)C[C@@H]1C(=O)O[C@@H]2C(COC(=O)c3cc(O)c(O)c(O)c3)O[C@@H](OC(=O)c3cc(O)c(O)c(O)c3)[C@@H](OC(=O)c3cc(O)c(O)c4c3[C@H]1[C@H](O)C(=O)O4)[C@H]2OC(=O)c1cc(O)c(O)c(O)c1 (some centres not stated)	nt	nt	i	1.41µM	i
O=S(=O)(c1ccccc1Cl)N1CCCC1c1nc(-c2ccc(Cl)cc2)no1 (configuration not stated)	nt	nt	i	i	0.316µM
COc1ccc(C(=O)NNC(=O)c2ccc3ccccc3n2)cc1	11.2µM	?	i	i	i
COc1ccc(CN(C)C[C@@H]2OCCCC[C@H](C)Oc3ccc(NC(=O)Cc4ccccc4)cc3C(=O)N([C@@H](C)CO)C[C@@H]2C)cc1	i	i	nt	nt	nt
Nc1c(Cl)ncnc1N/N=C/c1ccccn1	2.24µM	?	?	nt	i
Cc1oc(-c2ccccc2NC(=O)c2ccsc2)nc1CN(C)Cc1ccc2c(c1)CCCN2C	i	i	nt	nt	nt
COc1cccc(-n2ccn(CC(=O)Nc3ccccc3F)c(=O)c2=O)c1	i	i	i	nt	nt
CCOc1ccc(C(=O)N/N=C(\c2ccccc2)c2ccccn2)cc1	11µM	?	i	i	i
O=C(NNC(=O)c1ccc2ccccc2n1)c1ccc(O)cc1	nt	nt	i	i	i
C[C@@H]1CCCCO[C@@H](CN(C)CC2CCCCC2)[C@@H](C)CN([C@H](C)CO)C(=O)c2cc(NS(=O)(=O)c3ccc(Cl)cc3)ccc2O1	?	10µM	nt	nt	nt
Cc1cn2cc(CNC(=O)CN3Cc4ccccc4OC(c4ccccc4F)C3)nc2s1 (configuration not stated)	i	i	nt	nt	nt
Cc1cc(C)nc(S[C@H]2C[C@@H](C(=O)N3CCN(c4ccccc4F)CC3)N(Cc3ccccc3C(F)(F)F)C2)n1	i	i	nt	nt	nt
COc1cc(=O)n2c(c1C(=O)N(C)Cc1ccsc1)CCN(Cc1cnn(C)c1C)CC2	i	i	nt	nt	nt
Cc1cccc(N=Nc2ccc(O)c3ncccc23)c1	14µM	?	i	nt	i
O=C1c2ccccc2C(=O)N1OS(=O)(=O)c1ccc(F)cc1	nt	nt	45µM	i	i
CCCC(=O)NC(c1ccc(OC)cc1)c1ccc2cccnc2c1O (configuration not stated)	8.91µM	?	i	i	i
SMILES	Vaccinia mCherry	VACV Venus inh	AmpC detergent	SARS PLP yeast	AmpC no deterg
CC12CCC(C(=O)Nc3ccccc3)(C/C1=N\O)C2(C)C (configuration not stated)	nt	nt	i	i	i
CN(C)S(=O)(=O)c1cccc(NC(=O)COC(=O)c2cccc(S(=O)(=O)N3CCc4ccccc4C3)c2)c1	i	i	i	i	i
O=C(Nc1ccc(NC(=O)c2cccs2)cc1)c1ccc2c(c1)OCO2	i	i	i	i	i
COc1cccc(CN2C(=O)NC(C)(C3CCN(Cc4cc(Cl)ccc4O)CC3)C2=O)c1OC (configuration not stated)	i	i	nt	nt	nt
O=C(NNc1ccccc1Br)C(O)(c1cccc(C(F)(F)F)c1)c1cccc(C(F)(F)F)c1	11.2µM	?	i	i	i
O=C(CCc1ccccc1)NC(c1cccs1)c1cc(Cl)c2cccnc2c1O (configuration not stated)	8.91µM	?	i	i	i
CCc1ccccc1NC(=O)C(=O)NCCc1sc(-c2cccc(F)c2)nc1C	i	i	i	nt	nt
CCOc1ccc(N=Nc2ccc(O)c3ncccc23)cc1	?	i	i	i	i
Cc1csc(N/N=C/c2ccccc2F)n1	?	i	i	nt	i
CCc1cccc(CC)c1NC(=O)CN1CCN(c2ccccc2)CC1	i	i	?	7.1µM	i
CCN(Cc1ccccc1)C(=O)Cn1cc2c(n1)CCCC2	i	i	i	i	4.5µM
C[C@H]1C[C@@H](C)C(=O)[C@@H]([C@H](O)CC2CC(=O)NC(=O)C2)C1	0.32µM	0.32µM	i	i	i
COc1ccc(NC(=S)N(CCc2c(C)[nH]c3ccc(C)cc23)Cc2ccco2)cc1	i	?	?	i	18µM
CCC(NC(=O)NNC(N)=S)(C(F)(F)F)C(F)(F)F	?	28.2µM	i	i	i
CCCCCCCCCC(=O)O	i	i	nt	i	i
Cc1nnc(Sc2nc3ccccc3o2)c2ccccc12	?	?	i	i	i
Cn1c2cc(Br)sc2c2cnn(Cc3c(F)cccc3F)c(=O)c21	nt	nt	i	i	i
COc1c(N2CCN(C(=S)NCc3ccccc3)C(C)C2)c(F)cc2c(=O)c(C(=O)O)cn(C3CC3)c12 (configuration not stated)	nt	13µM	i	i	i
CCOC(=O)c1cccc(NC(=O)Cc2ccc(NC(=O)N3CCCCc4ccccc43)cc2)c1	i	i	i	nt	nt
COc1cccc(Cn2c(NCc3cccnc3)nc3c2c(=O)n(C)c(=O)n3C)c1	4.5µM	?	?	i	i
O=S(=O)(CCN1CCOCC1)c1ccc(Oc2ccc(S(=O)(=O)CCN3CCOCC3)cc2)cc1	?	2.2µM	i	i	i
COC(=O)C1=C(C)N(Cc2ccccc2)C(=NCc2ccccc2)N[C@H]1c1cccc(C(F)(F)F)c1	?	14.1µM	nt	i	i
CCCc1cc(-c2nc(N)ncc2-c2csc(C)n2)c(O)cc1OC	nt	nt	i	i	i
